# Measured values as given in article PMC11066047.
# Assays:
# [1] = biological target: Eukaryotic translation initiation factor 3 subunit A (UniProt P38249); test: cross-link between two proteins; cross-linking mass spectrometry
# [2] = biological target: Histone H3 (UniProt P61830); test: as above
# [3] = biological target: Nucleolar complex protein 14 (UniProt Q99207); test: cross-link between two proteins
# [4] = biological target: Something about silencing protein 10 (UniProt Q12136); test: cross-link between two proteins
# [5] = biological target: Small ribosomal subunit protein bS1m (UniProt Q02950); test: cross-link between two proteins; cross-linking mass spectrometry
# [6] = biological target: Small ribosomal subunit protein uS8m (UniProt Q03799); test: as above
# Eukaryotic translation initiation factor 3 subunit A, sequence (P38249 whole entry): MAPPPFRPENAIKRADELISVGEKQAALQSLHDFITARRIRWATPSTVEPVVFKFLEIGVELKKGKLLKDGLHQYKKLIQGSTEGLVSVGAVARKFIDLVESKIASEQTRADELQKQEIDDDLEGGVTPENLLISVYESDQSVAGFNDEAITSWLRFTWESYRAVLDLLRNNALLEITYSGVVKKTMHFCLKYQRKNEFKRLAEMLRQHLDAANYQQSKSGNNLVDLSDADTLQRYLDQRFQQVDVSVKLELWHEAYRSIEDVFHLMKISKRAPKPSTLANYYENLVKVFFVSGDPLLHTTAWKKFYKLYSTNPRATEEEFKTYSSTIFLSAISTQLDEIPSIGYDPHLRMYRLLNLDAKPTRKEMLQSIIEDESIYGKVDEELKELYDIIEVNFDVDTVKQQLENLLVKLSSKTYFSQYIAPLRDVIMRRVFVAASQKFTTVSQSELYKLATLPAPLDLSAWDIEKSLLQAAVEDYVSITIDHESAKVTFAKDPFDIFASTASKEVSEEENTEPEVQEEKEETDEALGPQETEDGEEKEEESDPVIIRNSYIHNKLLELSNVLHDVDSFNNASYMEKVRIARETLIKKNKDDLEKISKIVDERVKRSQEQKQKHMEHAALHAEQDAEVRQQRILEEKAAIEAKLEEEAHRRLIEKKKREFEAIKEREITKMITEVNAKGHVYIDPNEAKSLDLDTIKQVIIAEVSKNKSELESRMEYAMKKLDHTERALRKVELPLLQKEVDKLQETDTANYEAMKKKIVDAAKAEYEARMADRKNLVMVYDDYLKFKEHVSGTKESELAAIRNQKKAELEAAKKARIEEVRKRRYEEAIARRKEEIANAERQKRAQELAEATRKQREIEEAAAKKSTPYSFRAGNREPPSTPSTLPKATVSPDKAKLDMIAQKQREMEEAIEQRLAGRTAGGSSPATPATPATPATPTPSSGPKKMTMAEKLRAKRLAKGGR
substance,measurement,setting,value
"Eukaryotic translation initiation factor 3 subunit B, P06103",listed as a hit,[1],yes
"Histone H4, P02309",listed as a hit,[2],yes
"Ribosomal RNA small subunit methyltransferase NEP1, Q06287",listed as a hit,[3],yes
same,listed as a hit,[4],yes
"Small ribosomal subunit protein bS18m, P40033",listed as a hit,[5],yes
"Small ribosomal subunit protein mS23, P40496",listed as a hit,[6],yes
